Laboratory results: PubChem BioAssay AID1159506 (National Center for Advancing Translational Sciences (NCATS), 2015)
Over roughly 59,000 sequences, the read-out has its median near -0.00055; the lowest 2% begin near -2. Many of the other results were omitted from the sample, so the lowest values are more common in it than they were.

assay: Identification of proteins required for the processing of the EWS-FLI1 nascent transcript; settings: TC32 Ewing sarcoma NR0B1-luc vs CMV-luc (EWS-FLI1 target promoter against control promoter), 48 h; screened at 20 nM (by protocol);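 also: robust z of luciferase light less the median z of siRNAs with the same seed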
Method in brief: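 Genome-wide siRNA screen (Ambion v4.1, three siRNAs per gene, 20 nM final, RNAiMax) in Ewing sarcoma TC32 cells carrying NR0B1-promoter or CMV-promoter luciferase; OneGlo luciferase read 48 h post-transfection. Data normalized, z-score-MAD transformed and seed-adjusted.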

| Sequence | seed-corrected z-score |
| --- | --- |
| UCCUUCACAAACAUGUCCC against SDK1 | 0.154 |
| UAAUUGAGUUUCUAAAGUG against CDKAL1 | -0.809 |
| AACAUCACCAAAUAGCUGG against LIMS1 | 0.191 |
| UCUUGGAGUUCCGUCUUUG against FGF20 | -0.184 |
| UCCAGUUGUAUGUAAGGGC against ZDHHC6 | -1.09 |
| UGACUUUACCUCAAAGUUG against PRPF19 | -0.0138 |
| UUCUGUGGAAGAUUUCUGG against TOP3A | -0.163 |
| UUAGUUGCAAGGCAUUCAG against FAM135A | -4.23 |
| AAAGCCAGGAGUUCCGCUG against GNG8 | -0.7 |
| CAAGUCAUGCCAGCACUGG against LOC645852 | 0.383 |
| UGGAGGUUAUGAUCAUUCC against OR51B6 | -2.91 |
| UUUGCGGUCAGGUUUCACC against MTNR1A | -0.693 |
| UCGUUGCUCAGCAUCAAUC against SBNO1 | -0.827 |
| AACUGUCAAUGGUUGAAGC against FCGR2A | -0.901 |
| GAUGCUACGAUACCAGCCA against LYPLA2P2 | 1.26 |
| UUAGAUACGACAUAAGCAG against PGAP1 | 0.122 |
| UUUCGAGUUUCAAUGCUCC against SEC31A | 0.675 |
| AUGCUUACAAGAUCUUGUC against USP44 | -0.0422 |
| AUCCGUACGCCUCCGAUUC against PCSK4 | -0.594 |
| UUGGAGCAAAAUACAGUGG against NQO1 | 0.331 |
| UUCGCCUCUUGUGCUAUCG against CFAP221 | 0.264 |

| Sequence | seed-corrected z-score |
| --- | --- |
| UAGGCAAAAACAGUCCACC against B3GNT8 | -0.0844 |
| UAUCUUGACCAAAUAAACC against MPC2 | 0.235 |
| UCAUUGAUUAGGUGGAUGC against RRP9 | -0.724 |
| GAAUUUCAGCCGUAGCACG against TMUB1 | -2.19 |
| UUCUUGUUCACUCUAAUUU against NFIC | 0.384 |
| UCUGAAACAAUCCUCACUC against LINC00598 | -0.139 |
| UUCUUUCUCACGGUCACUC against LOC728445 | -0.746 |
| UAUUGACCACAAUCGAGGC against PIGX | 1.23 |
| UUCGUUAGGUUUCCUUUCG against HIVEP2 | -0.393 |
| GUUACAUACCUUUUUCUCU against GTF2H2B | 0.209 |
| UAUAUCUGCAACACGGUGG against SND1 | 0.153 |
| AAUUUAAUAGUGUUUGUGC against PLPP4 | 0.11 |
| UUAUGAACCCUGGAGCUCC against ADRB3 | 0.000803 |
| UUUAAGGGUAUUACGAGUG against GGPS1 | 0.153 |
| UGAAUAUCAAGUUAGAUCC against OR5AK2 | 0.308 |
| AUUCCUGACAUUCACAUGC against ZNF439 | 0.169 |
| UGCAGUGGACCAUUUAUGC against SUN5 | -1.1 |
| UAUCUUGAGAGGUGCCUCC against THRAP3 | 1 |
| UCAGUAGCAACUGCCCUUU against MGAT4EP | -2.02 |
| UCUUUGAGCAGCUUCCAGC against SOX4 | -5.6 |
| UUUGGGAUCUAUCAAUUUG against HNRNPDL | 0.695 |

| Sequence | seed-corrected z-score |
| --- | --- |
| UGCUGUAAAGUUUUAGUCC against SLC35A5 | -0.426 |
| AUAGGUACCAGGUAUGAGC against FOXM1 | 0.087 |
| AUGCGGUUCAGGAACUUGG against SBNO2 | -2.46 |
| UUUGUUGGAACCCAAGAGC against BLID | -2.2 |
| UACAGAGAAAGGUAGCGGU against GPR3 | -2.23 |
| AAACCUAUUCCUUCCAUUU against ARL6IP5 | 0.0394 |
| UGGGUAUUUGAUCUUGUCG against LZTR1 | -1.37 |
| AGCUGUAGCACCAUCAACG against OR7G3 | -1.26 |
| UUUAGUUCCAGUGCCUUAG against CCDC151 | 0.491 |
| AUCUGGACCACUAUUUCUU against RSPH9 | 0.909 |
| UAACUGUUCACCGCGUCCA against LINC01530 | -0.696 |
| UAACUUGUUUGUUUACAAC against RPL21P62 | -3.04 |
| UCCAUGACGAAGCUGUUCU against SUV39H1 | 0.0817 |
| AAUGUUGUAGUUGAUUAGC against CCDC178 | -0.836 |
| UUUUUAACAGAGGUCUCCA against RAB42P1 | -0.18 |
| UCUACUAUCGGCUUAUAGC against 11-Sep | -0.114 |
| UCAUUGAUCUAAAACGACC against PPFIA1 | 0.863 |
| AUAGAGGUGAGGGUCAUGC against TGFBI | -2.38 |
| UGCGUUUUCAGCUGGUUAC against MYNN | -3.83 |
| UUCUGCUUCCGGUAAAUGC against SH3TC1 | -0.467 |
| ACCUCUUCAACAUCUAACC against GEMIN4 | 0.118 |

| Sequence | seed-corrected z-score |
| --- | --- |
| UGACUGUCUUGCGUAUUUC against TTC21A | 0.856 |
| UUUCAUGCACCAACGGAUC against ABHD2 | -2.24 |
| UGGUUGUUUAAGUCGACUG against USP33 | -2.43 |
| UCUCUGUCCUCAAAAGUGG against CLCN4 | -0.277 |
| UUCUUUGCCCGCUUGAGCU against CCDC86 | -0.859 |
| UUCUUUAUAGGCAUAGGCU against RPH3A | -2.08 |
| UUGAGGUCAAUUUCGGCUG against H2AFY2 | -0.937 |
| UUGGAAAGCAGUGUCUCUG against KRTAP8-1 | -0.147 |
| UUAGAUACAGGUAUGAACA against OR4C45 | 0.478 |
| UGGUUUUGUACACCUGCUG against TNP2 | -0.158 |
| UCAUGGUCCGAAGCUGGUG against LHX2 | -2.03 |
| UUCUACUCUAGCAAUUUCC against NDC80 | -2.12 |
| UCCGGGUUCAGCAUGUCCA against ESPN | -0.679 |
| UCCCGGAAAGCCUUCAUGG against INF2 | -0.589 |
| UUAGAUCCAUGCUAUAAGC against PMS2P12 | -0.142 |
| AUCCUUGUACAUGCAGUCC against ELL | -2.16 |
| UCCGCAUGAACUCGUAGCU against PLEKHJ1 | 0.0613 |
| UGAACAUAAAUUCCAGCUC against CLEC2L | 0.442 |
| UGUACUUUGGAACUAGUCC against ENKUR | 0.00323 |
| UCACUAUCAAGUCUGGUAC against CSMD3 | 0.55 |
| UUCACGGUCACAUUGCGCG against MAG | -0.22 |
